Measurements as given in PubChem BioAssay (NCI).
The panel holds about 83,000 compounds, 20% with a hit somewhere; the sample as a whole holds those more often.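 Growth was measured after 48 h exposure to one concentration of compound in 96-well plates. Values under 10 count as active.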 Values without a mark were called inactive. Activity calls are given as the source filed them.

Tested on: M14 melanoma
Experiment: NCI-60 one-dose screen, 48 h (100 = growth as untreated, 0 = no growth, -100 = all killed)
Settings: 10 µM unless noted

Compound | growth
O=C1Nc2ccc(Br)cc2/C1=N\c1nnc(-c2ccc(Cl)cc2)o1 | 51.2%
C#C[C@]1(O)CC[C@H]2[C@@H]3CC=C4c5sc(Nc6cccc(C)n6)nc5CC[C@]4(C)[C@H]3CC[C@@]21C | -29.8% (active)
CS(=O)(=O)c1ccc2c(c1)c1c(n2Cc2ccc(Cl)cc2)CCCC1 | 75.6%
COc1ccc(-c2nnc(/N=C3/C(=O)Nc4ccc(Br)cc43)o2)cc1 | 101%
COc1ccc(S(=O)(=O)n2cc(C=O)c3ccccc32)c(OC)c1 | 52.8%
O=C1c2c(c3c4cccnc4[nH]c3c3ccc4ccccc4c23)C(=O)N1CCN1CCOCC1 | 47.4%
COc1ccc(NC2=C(Cl)C(=O)C(C)=C(C)C2=O)cc1 | 95.5%
COc1ccc(-c2cc(-c3ccc(Cl)cc3)nc3nc(N)nn23)cc1 | 117%
C#C[C@]1(O)CC[C@H]2[C@@H]3CC=C4c5sc(Nc6nc(C)cc(OC)n6)nc5CC[C@]4(C)[C@H]3CC[C@@]21C | 27%
COc1ccc(/C=C/C(=O)c2nnn(-c3ccc(C(=O)O)cc3)c2C)cc1OC | 92.6%
COc1cc(O)c2c(c1)/C=C/C[C@H](O)[C@H](O)C(=O)/C=C\C[C@H](C)OC2=O | -22.7% (active)
COc1ccccc1/C=C/C(=O)c1nnn(-c2ccc(C(=O)O)cc2)c1C | 77.8%
O=S(=O)(Nc1ccc(C2CC2)cc1)c1ccc(-c2cnc(C3CC3)o2)cc1 | 53.6%
COc1cc(/C=N/Nc2ccnc3cc(Cl)ccc23)cc(OC)c1O | -90.1% (active)
COc1ccc(-c2nc(SCC(C)C)nc(N/N=C\c3cccc([N+](=O)[O-])c3)c2C#N)cc1 | 76.9%
CCCCCCNC(=O)Oc1ccc(/C(=C(\C)c2ccc(OC)cc2)c2ccc(OCCN(C)C)cc2)cc1 | 6.24% (active)
CCCCSc1nnc(-c2ccc(-c3ccc(Cl)cc3)nc2C)o1 | 104%
CC(C)c1nn(-c2ccccc2)c(N2CCCCC2)c1/C=N/NC(N)=S | 113%
C#C[C@]1(O)CC[C@H]2[C@@H]3CC=C4c5sc(Nc6ccc(OC)nc6)nc5CC[C@]4(C)[C@H]3CC[C@@]21C | 59%

Compound | growth
COc1cc(-c2noc(C[C@@H](NC(=O)OCc3ccccc3)C(C)C)n2)cc(OC)c1OC | 100%
COc1ccc(-c2ccc3c4c(cccc24)C(=O)N(N2C(=O)c4cccc5cccc(c45)C2=O)C3=O)cc1 | 94.1%
Cc1nn(-c2ccc(Br)cc2)c2nc(CCl)[nH]c(=O)c12 | 101%
CN1CCN(c2ccc(C(=O)Nc3cccc(-c4cn(-c5ccc(S(N)(=O)=O)cc5)nn4)c3)cc2C(F)(F)F)CC1 | 82.2%
COc1ccc(Cn2cc3c(c2-c2ccccc2)CCCc2cnoc2-3)cc1[N+](=O)[O-] | 51%
NS(=O)(=O)Oc1ccc2nc(Nc3ccc(F)c(F)c3)ccc2c1 | 87.9%
O=C1c2c(c3c4cc(Br)ccc4[nH]c3c3ccc4ccccc4c23)C(=O)N1CCN1CCNCC1 | 87.6%
CC1CCN(S(=O)(=O)c2ncsc2-c2ccccc2)CC1 | 83.5%
O=C1NC(=O)c2c1c1c3ccccc3ccc1c1[nH]c3ccccc3c21 | 15.9%
COc1cc([C@H]2OC[C@H]3[C@@H]2CO[C@@H]3c2ccc(O)c(OC)c2)ccc1O | 102%
CCN(CC)CCN1C(=O)c2c(c3c4cc(Br)ccc4[nH]c3c3ccc4ccccc4c23)C1=O | -63.9% (active)
CC(C)=CCC[C@](C)(O)[C@H]1CC[C@]2(C)[C@@H]1CC[C@@H]1[C@@]3(C)CCC(NC(=O)c4ccccc4C(=O)O)C(C)(C)[C@@H]3CC[C@]12C (stereo partly specified) | 57.8%
Clc1ccc(-c2csc(N/N=C/c3nc4ccccc4n3C3CC3)n2)cc1 | 91.9%
Cc1ccc(-c2csc(N/N=C/c3nc4ccccc4n3C3CC3)n2)cc1 | 89%
C#C[C@]1(O)CC[C@H]2[C@@H]3CC=C4c5sc(-c6ccccn6)nc5CC[C@]4(C)[C@H]3CC[C@@]21C | 74.8%
O=C1c2c(c3c4cccnc4[nH]c3c3ccc4ccccc4c23)C(=O)N1CCN1CCNCC1 | 64.4%
O=C1c2c(c3c4cccnc4[nH]c3c3ccc4ccccc4c23)C(=O)N1CCN1CCCCC1 | 45.8%
COc1ccc(-c2nc(SCCC(C)C)nc(N/N=C\c3ccc(O)cc3)c2C#N)cc1 | 76.6%
CN(C)C(=O)C1=NC(CO)C(=O)N(c2ccc(Cl)cc2)N1 (stereo unspecified) | 92.8%

Tested on: HCT-15 colon
Experiment: as above
Settings: 10 µM unless noted

Compound | growth
O=C1Nc2ccc(Br)cc2/C1=N\c1nnc(-c2ccc(Cl)cc2)o1 | 24.2%
C#C[C@]1(O)CC[C@H]2[C@@H]3CC=C4c5sc(Nc6cccc(C)n6)nc5CC[C@]4(C)[C@H]3CC[C@@]21C | 15.6%
CS(=O)(=O)c1ccc2c(c1)c1c(n2Cc2ccc(Cl)cc2)CCCC1 | 54.9%
COc1ccc(-c2nnc(/N=C3/C(=O)Nc4ccc(Br)cc43)o2)cc1 | 91.3%
COc1ccc(S(=O)(=O)n2cc(C=O)c3ccccc32)c(OC)c1 | 40%
O=C1c2c(c3c4cccnc4[nH]c3c3ccc4ccccc4c23)C(=O)N1CCN1CCOCC1 | 47.5%
COc1ccc(NC2=C(Cl)C(=O)C(C)=C(C)C2=O)cc1 | 94.8%
COc1ccc(-c2cc(-c3ccc(Cl)cc3)nc3nc(N)nn23)cc1 | 90.2%
C#C[C@]1(O)CC[C@H]2[C@@H]3CC=C4c5sc(Nc6nc(C)cc(OC)n6)nc5CC[C@]4(C)[C@H]3CC[C@@]21C | 35.3%
COc1ccc(/C=C/C(=O)c2nnn(-c3ccc(C(=O)O)cc3)c2C)cc1OC | 89.6%
COc1cc(O)c2c(c1)/C=C/C[C@H](O)[C@H](O)C(=O)/C=C\C[C@H](C)OC2=O | -47.5% (active)
COc1ccccc1/C=C/C(=O)c1nnn(-c2ccc(C(=O)O)cc2)c1C | 71.6%
O=S(=O)(Nc1ccc(C2CC2)cc1)c1ccc(-c2cnc(C3CC3)o2)cc1 | 39.9%
COc1cc(/C=N/Nc2ccnc3cc(Cl)ccc23)cc(OC)c1O | -58.9% (active)
COc1ccc(-c2nc(SCC(C)C)nc(N/N=C\c3cccc([N+](=O)[O-])c3)c2C#N)cc1 | 46.3%
CCCCCCNC(=O)Oc1ccc(/C(=C(\C)c2ccc(OC)cc2)c2ccc(OCCN(C)C)cc2)cc1 | 30.8%
CCCCSc1nnc(-c2ccc(-c3ccc(Cl)cc3)nc2C)o1 | 92.6%
CC(C)c1nn(-c2ccccc2)c(N2CCCCC2)c1/C=N/NC(N)=S | 70.8%
C#C[C@]1(O)CC[C@H]2[C@@H]3CC=C4c5sc(Nc6ccc(OC)nc6)nc5CC[C@]4(C)[C@H]3CC[C@@]21C | -66.4% (active)

Compound | growth
COc1cc(-c2noc(C[C@@H](NC(=O)OCc3ccccc3)C(C)C)n2)cc(OC)c1OC | 97.4%
COc1ccc(-c2ccc3c4c(cccc24)C(=O)N(N2C(=O)c4cccc5cccc(c45)C2=O)C3=O)cc1 | 99.1%
Cc1nn(-c2ccc(Br)cc2)c2nc(CCl)[nH]c(=O)c12 | 103%
CN1CCN(c2ccc(C(=O)Nc3cccc(-c4cn(-c5ccc(S(N)(=O)=O)cc5)nn4)c3)cc2C(F)(F)F)CC1 | 41.1%
COc1ccc(Cn2cc3c(c2-c2ccccc2)CCCc2cnoc2-3)cc1[N+](=O)[O-] | 27.3%
NS(=O)(=O)Oc1ccc2nc(Nc3ccc(F)c(F)c3)ccc2c1 | 69.6%
O=C1c2c(c3c4cc(Br)ccc4[nH]c3c3ccc4ccccc4c23)C(=O)N1CCN1CCNCC1 | -87.3% (active)
CC1CCN(S(=O)(=O)c2ncsc2-c2ccccc2)CC1 | 79%
O=C1NC(=O)c2c1c1c3ccccc3ccc1c1[nH]c3ccccc3c21 | 13.4%
COc1cc([C@H]2OC[C@H]3[C@@H]2CO[C@@H]3c2ccc(O)c(OC)c2)ccc1O | 88.4%
CCN(CC)CCN1C(=O)c2c(c3c4cc(Br)ccc4[nH]c3c3ccc4ccccc4c23)C1=O | -88.6% (active)
CC(C)=CCC[C@](C)(O)[C@H]1CC[C@]2(C)[C@@H]1CC[C@@H]1[C@@]3(C)CCC(NC(=O)c4ccccc4C(=O)O)C(C)(C)[C@@H]3CC[C@]12C (stereo partly specified) | 87.7%
Clc1ccc(-c2csc(N/N=C/c3nc4ccccc4n3C3CC3)n2)cc1 | 90.5%
Cc1ccc(-c2csc(N/N=C/c3nc4ccccc4n3C3CC3)n2)cc1 | 80.6%
C#C[C@]1(O)CC[C@H]2[C@@H]3CC=C4c5sc(-c6ccccn6)nc5CC[C@]4(C)[C@H]3CC[C@@]21C | 68.9%
O=C1c2c(c3c4cccnc4[nH]c3c3ccc4ccccc4c23)C(=O)N1CCN1CCNCC1 | 3.44% (active)
O=C1c2c(c3c4cccnc4[nH]c3c3ccc4ccccc4c23)C(=O)N1CCN1CCCCC1 | 45.5%
COc1ccc(-c2nc(SCCC(C)C)nc(N/N=C\c3ccc(O)cc3)c2C#N)cc1 | 28.2%
CN(C)C(=O)C1=NC(CO)C(=O)N(c2ccc(Cl)cc2)N1 (stereo unspecified) | 102%
